# In the library only some 5.2% were active in any assay of this set; here they are far more common.
# VDR inh = inhibitors of human vitamin D receptor; P11473; VDR-SRC2-3 peptide fluorescence polarization, 2 h; Potency, µM, for inactives: max response, negative = inhibition, most hits filed as inhibitors; 400,000 compounds, 0.93% hits; AID 504847
#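 Reagent solutions, kept cold and dark, are dispensed first; compounds are then pinned in at 23 nl, plates briefly spun, and incubated 2 h at ambient temperature. Inhibition of VDR–SRC2-3 peptide binding is read by fluorescence polarization.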
# TrxR1 substrate = is turned over as a substrate by rat TrxR1; Potency, µM (highest dose often 114 µM), for the others: top-dose activity change, negative = substrate turnover; purified TrxR1 substrate turnover, NADPH consumption readout; AID 588456; O89049; 390,000 compounds, 0.01% hits; further: nearly all actives have a fitted effect of over 50% in size
#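 Rat TrxR1, dispensed at 90 nM, was prereduced with 400 uM NADPH (final) for 5 min at ~22 deg C, then incubated with compound 15 min before 400 uM selenite. A first-read NADPH fluorescence drop versus no-compound background flagged substrates.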
# PLK1 PBD inh = PLK1 (human) polo-box domain binding inhibition. P53350. Plk1 PBD binding of FITC phosphopeptide, fluorescence polarization. Potency, µM, without a hit: max response, negative = inhibition, actives largely listed as inhibitors. 360,000 compounds, 2.8% hits. AID 720504; further: series mostly up to about 57 µM; nearly all actives have a fitted effect of over 65% in size
# mIDH1 inhibitor = blocks human mutant IDH1 R132H enzyme | O75874 | IDH1-R132H enzyme, NADPH consumption, diaphorase/resazurin fluorescence | Potency, µM (top dose mostly 76.6 µM), for the others: top-dose activity change, negative = inhibition, actives largely listed as inhibitors | 390,000 compounds, 0.093% hits | AID 602179; further: nearly all actives have a fitted effect of over 65% in size
# Target sequence (O75874 whole entry R132H, stated change not applied): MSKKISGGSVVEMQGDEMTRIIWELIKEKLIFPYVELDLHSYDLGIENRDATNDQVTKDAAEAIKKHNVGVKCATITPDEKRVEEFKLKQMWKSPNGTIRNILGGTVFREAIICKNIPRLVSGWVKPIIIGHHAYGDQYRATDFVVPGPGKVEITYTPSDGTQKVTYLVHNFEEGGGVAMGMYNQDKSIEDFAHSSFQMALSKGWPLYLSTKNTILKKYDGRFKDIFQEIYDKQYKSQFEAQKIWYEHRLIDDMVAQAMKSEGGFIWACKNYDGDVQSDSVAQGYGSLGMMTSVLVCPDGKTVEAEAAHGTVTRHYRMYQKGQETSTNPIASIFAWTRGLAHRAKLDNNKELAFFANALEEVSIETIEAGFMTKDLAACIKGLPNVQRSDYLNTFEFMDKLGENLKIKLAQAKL
#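 IDH1-R132H (0.5 ug/mL dispensed) in pH 7.5 Tris buffer was preincubated 30 min with compound, then given a substrate mix of 0.016 mM NADPH and 2 mM alpha-KG for 80 min at room temperature; remaining NADPH was read by diaphorase/resazurin fluorescence.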
# Sfp PPTase inh = inhibitors of Bacillus subtilis Sfp phosphopantetheinyl transferase; Q9F4F7; Biochemical Sfp PPTase activity, qHTS; Potency, µM, without a hit: largest response in the series, negative = inhibition, actives largely listed as inhibitors; 310,000 compounds, 3.5% hits;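 further: the enzyme is Sfp with the accession as filed and its product quenches rhodamine fluorescence; 0% = enzyme reaction without inhibitor and -100% = no enzyme wells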
#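 With Hepes-Na pH 7.6 buffer containing 10 mM MgCl2, Sfp (15 nM) modified BHQ-2-YbbR (12.5 uM) using rhodamine-CoA (5 uM). Two reads 30 minutes apart at 525/598 nm yielded each well's rate.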
# rTrxR1 inhibitor = rat TrxR1 inhibition | recombinant rTrxR1, NADPH fluorescence consumption, selenite substrate | Potency, µM (highest dose often 114 µM), for inactives: at the top dose activity change, negative = inhibition, most hits filed as inhibitors | 390,000 compounds, 1% hits; further: nearly all actives have a fitted effect of over 65% in size
#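 Rat TrxR1 (90 nM in the dispensed reagent) was pre-reduced with 400 uM NADPH for 5 min at room temperature, then incubated with compound for 15 min. After 400 uM selenite was added, NADPH fluorescence (Ex 340/Em 450 nm) was followed for 8 min.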
# * marks the source's active call; other numbers are inactive results; ? = inconclusive; nt = not tested or not shown; [ ] = remark or other dose. The call rests on the fitted dose curve; in most records, active means well fitted curve in the direction sought with a large enough effect; inconclusive means small, poorly fitted or top-dose-only effect, or another doubt; inactive means no such curve, though single readings can be large; an effect the other way counts as inactive or inconclusive. Unless noted, on the % scale 0 is the no-effect control and ±100 the full control effect; potency means the concentration at half of the fitted maximal effect.
SMILES,VDR inh,TrxR1 substrate,PLK1 PBD inh,mIDH1 inhibitor,Sfp PPTase inh,rTrxR1 inhibitor
CCOc1ccccc1NC1=C(Cl)C(=O)N(c2ccc(OC)cc2)C1=O,?,-15%,-18%,0%,-22%,-11%
CCN(CC)CCSC(=O)C(c1ccccc1)c1ccccc1,25µM*,nt,nt,nt,-15%,nt
COc1ccccc1C(=O)Nc1nc2ccccc2[nH]1,?,108%,21µM*,7%,0%,18%
CC1CC=CC2C1C(=O)N(Cc1ccccc1)C2c1ccc(-c2ccc(N(C)C)cc2)cc1F (stereo not drawn),-9%,125%,nt,nt,-19%,83%
Cc1ccc(-n2c(=O)c3c(cnn3C)n(Cc3ccc(Cl)cc3)c2=O)cc1,89µM*,8%,nt,nt,nt,21%
COc1ccccc1CCN1COc2c(cc3c(C)c(C)c(=O)oc3c2C)C1,20%,587%,nt,15%,nt,89µM*
CCCC(=O)C1=C(c2ccc(C)c(C)c2)N(C(=O)CCC)n2c(CC)nnc2S1,-2%,6%[57.1 µM],nt,3%,nt,15%[57.1 µM]
CN(C)c1ccc(/C=C2\C(=O)/C(=C\c3ccc(N(C)C)cc3)c3ccccc32)cc1,nt,-12%,nt,nt,nt,6%
O=C(OCCN1CCN(c2ncc(C(F)(F)F)cc2Cl)CC1)c1ccc(Cl)cc1,-12%,6%[57.1 µM],-2%,4%,1%,8%[57.1 µM]
C=C1CCC2[C@](C)(CO)[C@H](O)CC[C@@]2(C)[C@@H]1C/C=C1/C(=O)OC[C@H]1O (stereo partly drawn),-2%,nt,nt,nt,-19%,nt
CCC(C)c1ccc(OCC(=O)Nc2ccc(-c3nc4ncccc4o3)cc2)cc1 (stereo not drawn),-17%,208%,nt,1%,nt,38%
CC[C@H](C)[C@H](NC(=O)[C@H](Cc1ccc(O)cc1)NC(=O)[C@H](Cc1cnc[nH]1)NC(=O)[C@H](CCCNC(=N)N)NC(=O)[C@H](CC(C)C)NC(=O)[C@H](C)NC(=O)[C@H](CO)NC(=O)[C@H](Cc1ccc(O)cc1)NC(=O)[C@H](Cc1ccc(O)cc1)NC(=O)[C@H](CCCNC(=N)N)NC(=O)[C@H](C)NC(=O)[C@H](CC(C)C)NC(=O)[C@H](CC(=O)O)NC(=O)[C@H](CCC(=O)O)NC(=O)[C@H](C)NC(=O)[C@@H]1CCCN1C(=O)[C@H](C)NC(=O)[C@H](CC(=O)O)NC(=O)[C@H](CCC(=O)O)NC(=O)CNC(=O)[C@@H]1CCCN1C(=O)[C@H](CC(N)=O)NC(=O)[C@H](CC(=O)O)NC(=O)[C@@H]1CCCN1C(=O)[C@H](CCCCN)NC(=O)[C@@H](N)CO)C(=O)N[C@@H](CC(N)=O)C(=O)N[C@@H](CC(C)C)C(=O)N[C@H](C(=O)N[C@H](C(=O)N[C@@H](CCCNC(=N)N)C(=O)N[C@@H](CCC(N)=O)C(=O)N[C@@H](CCCNC(=N)N)C(=O)N[C@@H](Cc1ccc(O)cc1)C(N)=O)[C@@H](C)O)[C@@H](C)CC,-3%,nt,nt,nt,-26%,nt
CCOc1ccc(NS(=O)(=O)c2cccs2)cc1S(=O)(=O)N1CCCC1,nt,nt,-6%,-9%,nt,nt
c1ccc(-c2cc(N3CCOCC3)nc3ccccc23)cc1,?,52%,0%,1%,56µM*,19%
COc1cccc(CNC(=O)CCN2C(=O)[C@@H]3Cc4ccccc4CN3C2=O)c1,?,9%,27µM*,5%,13%,40%
O=C(O)c1cc(N/N=C/c2c(O)ccc3ccccc23)ccc1Cl,?,-5%,17µM*,9%,-23%,-12%
O=C1CC(c2ccc(O)c(O)c2)Oc2cc(O)cc(O)c21 (stereo not drawn),2%,-4%,2%,-16%,-22%,-22%
O=C(NC(=S)Nc1cccc(NC(=S)NC(=O)c2ccccc2)c1)c1ccccc1,-3%,-9%,-29%,-2%,nt,-13%
Cc1cc(C)c(Cn2c(C)c(CNCc3ccccc3C)c(C(=O)O)c2C)c(C)c1,18%,2%,nt,9%,nt,-2%
CCOCc1nnc(NC(=O)CSc2ccccc2)s1,6%,0%,?,13%,13%,18%
CCCN1C(=O)C(=O)c2cc(Cl)ccc21,?,-4%,-7%,11%,nt,5%
CCc1ccc2occ(CC(=O)Nc3c(C(=O)Nc4ccc(C)cc4)oc4ccccc34)c2c1,15%,9%,nt,-9%,nt,89µM*
C[n+]1cn(CC(O)COCc2ccccc2)c2ccccc21 (stereo not drawn),2%,8%,-5%,3%,-13%,7%
COC(=O)c1ccc(-n2c(C)cc(C(=O)CCl)c2C)cc1,79µM*,-4%,?,-16%,-42%,?
Cc1ccccc1NC(=O)CSc1[nH]c(=O)cc(C)c1C#N,-6%,7%,21µM*,10%,22µM*,-5%
O=c1[nH]c2ccc(NC(=S)Nc3ccc(Cl)cc3Cl)cc2[nH]1,-6%,2%,-18%,2%,4%,?
O=C(c1cccc(F)c1)N1CCC2(CC1)CCN(C(c1ccccc1)c1ccccc1)CC2,-18%,nt,nt,nt,-12%,nt
